# Experimental data as given in PubChem BioAssay (EPA / NIEHS).
# Inconclusive results are not listed. The source made the active and inactive calls. The calls were made as follows: active = hit-call score of the fitted dose curve at least 0.9, where 1 is the maximum; inconclusive = response in the unintended direction; inactive = score below 0.9.
# Target: human Phosphodiesterase 10 (PDE10), PDE10A (gene 10846) (UniProt Q9Y233)
# Assay: NVS_ENZ_hPDE10: NovaScreen (NVS) Enzymatic Assay for human Phosphodiesterase 10 (PDE10) (AID 2283195)
# Summary of the method: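 Readout is fluorescence intensity following electrophoretic mobility-shift separation, 1 h after dosing of isolated PDE10A protein. Hits meeting a preset threshold at 25 uM went to concentration series (max 50 uM), analysed relative to DMSO.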
# Chain of human Phosphodiesterase 10 (PDE10), PDE10A (gene 10846) (Q9Y233 whole entry, looked up): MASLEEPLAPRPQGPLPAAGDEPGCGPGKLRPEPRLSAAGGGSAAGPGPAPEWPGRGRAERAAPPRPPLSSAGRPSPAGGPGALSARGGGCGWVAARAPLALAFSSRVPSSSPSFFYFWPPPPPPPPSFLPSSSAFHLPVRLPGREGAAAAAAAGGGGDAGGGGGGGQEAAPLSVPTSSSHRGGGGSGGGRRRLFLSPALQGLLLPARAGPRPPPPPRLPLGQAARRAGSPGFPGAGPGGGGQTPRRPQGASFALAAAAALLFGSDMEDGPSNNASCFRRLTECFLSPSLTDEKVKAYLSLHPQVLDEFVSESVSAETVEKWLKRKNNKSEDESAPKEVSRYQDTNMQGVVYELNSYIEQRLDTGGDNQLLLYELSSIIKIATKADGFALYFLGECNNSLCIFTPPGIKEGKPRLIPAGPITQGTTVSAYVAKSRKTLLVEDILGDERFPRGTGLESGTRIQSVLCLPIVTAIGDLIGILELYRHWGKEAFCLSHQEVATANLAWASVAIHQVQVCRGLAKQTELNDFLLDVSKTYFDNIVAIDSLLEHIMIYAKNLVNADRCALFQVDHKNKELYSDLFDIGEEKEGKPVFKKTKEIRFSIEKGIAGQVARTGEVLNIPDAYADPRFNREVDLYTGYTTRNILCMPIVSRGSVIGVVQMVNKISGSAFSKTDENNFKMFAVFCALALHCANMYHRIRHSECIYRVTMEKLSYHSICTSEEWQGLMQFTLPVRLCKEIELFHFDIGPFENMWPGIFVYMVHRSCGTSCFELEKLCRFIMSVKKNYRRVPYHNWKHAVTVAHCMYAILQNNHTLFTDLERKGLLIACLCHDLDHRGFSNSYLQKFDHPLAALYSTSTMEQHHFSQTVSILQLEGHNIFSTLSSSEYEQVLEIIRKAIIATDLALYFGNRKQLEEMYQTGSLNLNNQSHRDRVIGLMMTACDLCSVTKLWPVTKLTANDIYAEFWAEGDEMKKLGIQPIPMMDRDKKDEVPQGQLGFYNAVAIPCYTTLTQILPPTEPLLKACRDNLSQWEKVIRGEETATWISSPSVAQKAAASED
Structure (SMILES),outcome,AC50
O=C1OC(=O)c2c(Br)c(Br)c(Br)c(Br)c21,inactive,–
O=CN1CCOCC1,inactive,–
COc1cccc(OC)c1O,inactive,–
C=C(C)[C@H]1CC=C(C)C(=O)C1,inactive,–
Oc1c(Cl)cc(Cl)c(Cl)c1Cc1c(O)c(Cl)cc(Cl)c1Cl,inactive,–
COc1ccc(OC)c(N=Nc2c(O)ccc3ccccc23)c1,–,42.3 µM (active)
OCCCCC(O)CO (stereo unspecified),–,40.4 µM (active)
CC=Cc1ccc(OCC)c(O)c1,inactive,–
CCC(C)c1cc([N+](=O)[O-])cc([N+](=O)[O-])c1OC(=O)OC(C)C (stereo unspecified),inactive,–
O=[N+]([O-])c1cccc(Cl)c1,–,25 µM (active)
CS(=O)(=O)c1ccc(C2=C(c3ccccc3)C(=O)OC2)cc1,inactive,–
CCC1CCCCC1,inactive,–
Cc1ncc([N+](=O)[O-])n1CCO,inactive,–
CC(C)Nc1nc(N)nc(Cl)n1,inactive,–
CCCCC(CC)(CO)CO,inactive,–
CCCCSCCCC,–,1 µM (active)
C=CC(=O)OCCCC,–,10.2 µM (active)

# Target: human Phosphoinositide 3-kinase alpha (PI3Ka), PIK3CA (gene 5290) (UniProt P42336)
# Sequence (P42336 whole entry, looked up): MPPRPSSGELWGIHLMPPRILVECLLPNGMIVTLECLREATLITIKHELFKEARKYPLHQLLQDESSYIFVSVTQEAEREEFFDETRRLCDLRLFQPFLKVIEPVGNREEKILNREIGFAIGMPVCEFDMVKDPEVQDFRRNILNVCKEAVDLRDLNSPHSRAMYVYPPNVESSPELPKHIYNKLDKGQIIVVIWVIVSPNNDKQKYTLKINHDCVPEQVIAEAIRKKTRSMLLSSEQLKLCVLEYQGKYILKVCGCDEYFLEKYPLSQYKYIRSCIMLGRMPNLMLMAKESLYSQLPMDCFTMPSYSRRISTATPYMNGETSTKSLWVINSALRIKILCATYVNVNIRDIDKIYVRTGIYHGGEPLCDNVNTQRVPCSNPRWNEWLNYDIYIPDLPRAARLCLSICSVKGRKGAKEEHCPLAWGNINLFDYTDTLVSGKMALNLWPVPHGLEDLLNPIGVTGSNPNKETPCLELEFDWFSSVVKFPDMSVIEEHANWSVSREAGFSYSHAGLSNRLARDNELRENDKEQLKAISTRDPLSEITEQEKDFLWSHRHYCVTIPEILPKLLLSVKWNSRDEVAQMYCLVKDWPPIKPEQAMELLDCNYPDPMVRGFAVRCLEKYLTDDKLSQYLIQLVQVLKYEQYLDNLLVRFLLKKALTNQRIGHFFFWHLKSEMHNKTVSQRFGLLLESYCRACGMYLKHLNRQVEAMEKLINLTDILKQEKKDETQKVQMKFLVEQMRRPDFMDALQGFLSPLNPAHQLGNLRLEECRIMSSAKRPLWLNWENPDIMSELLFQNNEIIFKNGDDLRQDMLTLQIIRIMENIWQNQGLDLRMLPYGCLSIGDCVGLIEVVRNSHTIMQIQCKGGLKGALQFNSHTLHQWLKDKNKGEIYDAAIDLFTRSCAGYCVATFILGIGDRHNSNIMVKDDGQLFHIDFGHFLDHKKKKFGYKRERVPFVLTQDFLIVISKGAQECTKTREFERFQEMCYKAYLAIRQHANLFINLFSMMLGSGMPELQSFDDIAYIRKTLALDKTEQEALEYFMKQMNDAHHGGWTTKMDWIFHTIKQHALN
# Assay: NVS_ENZ_hPI3Ka: NovaScreen (NVS) Enzymatic Assay for human Phosphoinositide 3-kinase alpha (PI3Ka) (AID 2283196)
# Summary of the method: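 Fluorescence/mobility-shift readout of substrate conversion by recombinant enzyme, 1 h post-dosing. Primary screen in duplicate at 25 uM; actives (e.g. ≥30% inhibition) retested in singleton concentration-response, top concentration 50 uM.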
Structure (SMILES),outcome,AC50
Cc1ccc(C)o1,inactive,–
NC(=S)NNC(N)=S,inactive,–
O=CN1CCOCC1,inactive,–
CC(C)(C)CC(C)(C)c1ccc(OCCOCC[N+](C)(C)Cc2ccccc2)cc1,–,9.05 µM (active)
Oc1c(Cl)cc(Cl)c(Cl)c1Cc1c(O)c(Cl)cc(Cl)c1Cl,–,1.96 µM (active)
CCCCCCOCCOCCO,inactive,–
OCCCCC(O)CO (stereo unspecified),–,0.803 µM (active)
c1ccc2cc(Nc3ccc(Nc4ccc5ccccc5c4)cc3)ccc2c1,–,17.6 µM (active)
C=CC(=O)OCCCC,–,0.00235 µM (active)
